Shown is part of a subset that was picked to be rich in hits.
Giardia FBPA inh – blocks Giardia fructose-bisphosphate aldolase activity; A8B2U2; purified Giardia FBPA; Potency, µM (highest dose often 59.6 µM), most hits filed as inhibitors; 290,000 compounds, 0.71% hits; also: nearly all actives have a fitted effect of over 55% in size
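40 nM FBPA preincubated 10 min at RT with compound (up to 57.5 uM final), then substrate plus GAPDH/TPI/NAD/arsenate coupling and diaphorase/resazurin added. Fluorescence read after 20 min at RT, 525/598 nm.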
Cruzain inh Det – inhibitors of Trypanosoma cruzi cruzain with detergent; Potency, µM, actives largely listed as inhibitors; AID 1478; purified cruzain, Z-FR-AMC fluorescence, 0.01% Triton; P25779; 200,000 compounds, 0.43% hits; also: nearly all actives have a fitted effect of over 40% in size
Target sequence (P25779 123-467 limits assumed): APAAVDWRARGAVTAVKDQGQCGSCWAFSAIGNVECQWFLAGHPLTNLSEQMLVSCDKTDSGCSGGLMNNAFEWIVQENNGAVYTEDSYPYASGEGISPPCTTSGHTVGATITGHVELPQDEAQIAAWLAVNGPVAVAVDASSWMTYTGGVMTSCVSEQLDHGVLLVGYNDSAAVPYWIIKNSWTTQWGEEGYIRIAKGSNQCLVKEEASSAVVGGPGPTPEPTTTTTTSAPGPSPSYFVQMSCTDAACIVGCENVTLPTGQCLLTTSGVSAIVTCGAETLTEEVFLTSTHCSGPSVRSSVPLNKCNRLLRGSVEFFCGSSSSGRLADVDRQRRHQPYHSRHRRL
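Purified cruzain (1.5 nM final) was preincubated with compounds for 15 min at room temperature in 100 mM sodium acetate pH 5.5, 5 mM DTT, 0.01% Triton X-100. Reaction started with 2 uM Z-FR-AMC; AMC fluorescence change over 60 s gave activity.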
Cruzain noTriton – blocks cruzain activity in detergent-free assay; P25779; Potency, µM, most hits filed as inhibitors; purified cruzain, Z-FR-AMC fluorescence, no detergent; 200,000 compounds, 2.3% hits; AID 1476; also: nearly all actives have a fitted effect of over 40% in size
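Detergent-free condition (0.00005% Triton X-100) in acetate buffer pH 5.5 with DTT. 1.5 nM enzyme and compound were pre-mixed 15 min, then 2 uM Z-FR-AMC substrate added; reaction progress from fluorescence change between first and third reads (60 s).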
Papain inh – counter-screen for cruzain inhibitors: papain inhibition. shares compounds with Cruzain inh Det. purified papain, Z-FR-AMC fluorescence cleavage. Potency, µM, usual class: inhibitors. 410 compounds, 41% hits. AID 2161; also: nearly all actives have a fitted effect of over 35% in size
Target sequence (P00784 whole entry, looked up): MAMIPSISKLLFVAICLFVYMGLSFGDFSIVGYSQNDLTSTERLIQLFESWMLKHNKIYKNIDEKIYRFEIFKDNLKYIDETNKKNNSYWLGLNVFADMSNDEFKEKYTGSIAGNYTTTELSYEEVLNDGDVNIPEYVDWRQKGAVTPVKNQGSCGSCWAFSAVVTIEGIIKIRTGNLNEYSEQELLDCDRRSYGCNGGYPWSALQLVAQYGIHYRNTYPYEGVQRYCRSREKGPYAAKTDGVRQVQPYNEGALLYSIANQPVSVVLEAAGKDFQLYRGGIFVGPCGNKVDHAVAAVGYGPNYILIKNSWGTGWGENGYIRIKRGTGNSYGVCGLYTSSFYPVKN
A number is an active result; . = inactive; ? = inconclusive; / = not tested or not shown; [ ] = dose if it differs, or a comment. Calls follow the shape of the dose curve; as a rule, active = well fitted curve in the direction sought with a large enough effect; inconclusive = small, poorly fitted or top-dose-only effect, or another doubt; inactive = no such curve, though single readings can be large; an effect the other way counts as inactive or inconclusive.

SMILES | Giardia FBPA inh | Cruzain inh Det | Cruzain noTriton | Papain inh
COc1ccc(CCNC(=O)c2c[nH]n3c(=O)c(Cc4ccccc4Cl)c(C)nc23)cc1OC | / | . | ? | /
Cc1ccc2[nH]c(=O)c(CN(CCCO)Cc3nnnn3Cc3ccco3)cc2c1 | / | / | / | .
COc1ccc(N2CCC(CNC(=S)Nc3cccc(C)c3)C2)cc1 (stereo not drawn) | . | . | . | /
COc1ccc(S(=O)(=O)N2CCN(CC(=O)Nc3ccc(Cl)c(C(F)(F)F)c3)CC2)cc1 | / | . | . | /
COc1ccc(CNC(=O)NS(=O)(=O)c2ccc(C)cc2)cc1 | . | / | / | /
Cc1cccc2cc(CN(Cc3ccccc3)Cc3nnnn3Cc3ccccc3)c(=O)[nH]c12 | / | / | / | .
CCN=C(Nc1ccc2c(c1)OCO2)SC1CC(=O)N(c2ccccc2F)C1=O (stereo not drawn) | . | . | . | /
N#Cc1nc(Nc2ccc3ccccc3c2)nc(NC2CCCC2)n1 | / | / | / | 2µM
O=C(NCCc1nc2ccccc2n1CCCOc1cccc2ccccc12)C1CCCCC1 | / | / | / | .
C[C@H]1Cc2c(COc3ccccc3)nc3c(c2CO1)CN(C(=O)c1cccnc1)CC3 | .[12.9 µM] | / | / | /
Cc1nc(-n2nc(C)c(CCC(C)C)c2C)sc1C(=O)Nc1ccc(Br)cc1 | / | . | . | /
O=C(Nc1ccc(-c2nc3ccccc3o2)c(O)c1)c1ccccc1 | / | . | . | /
COc1ccc(CNc2ncnc3ccc(-c4c(C)noc4C)cc23)cc1 | . | / | / | /
Cc1nc2cc(-c3ccccc3)nn2c(C)c1CCC(=O)N1CCN(c2ccccc2)CC1 | . | . | ? | .
N#Cc1nc(Nc2cccc(-c3ccccc3)c2)nc(NC2CCCC2)n1 | / | / | / | 2.51µM
COCc1cc(CN2CCCC2)c(O)c2ncccc12 | ? | . | ? | /
COc1ccc(Nc2nc(C#N)nc(NC3CCCC3)n2)cc1 | / | / | / | 0.562µM
CCc1ccc(O)c(N=Cc2ccccc2O)c1 | . | . | . | /
COc1ccc(/C=N/n2cc(-c3ccccc3)nc2N)cc1 | . | . | ? | /
CC(C)(C)OC(=O)N[C@@H](Cc1ccccc1)c1nnc(SCC(N)=O)o1 | . | / | / | /
CCc1ccc2[nH]c(=O)c(CN(Cc3ccccc3)Cc3nnnn3Cc3ccccc3)cc2c1 | / | / | / | .
Cc1cccc(C)c1OCCCn1c(CCNC(=O)C2CCCCC2)nc2ccccc21 | / | 3.55µM | . | .
CCCOc1cc(N)ccc1C(=O)OCCN(CC)CC | . | . | . | /
COc1cccc2c1[C@@H]1CN(CCCCn3c(=O)[nH]c4c(sc5ncc(-c6ccccc6)nc54)c3=O)C[C@@H]1CO2 | . | 28.2µM | ? | .
COC(=O)c1sc(N)c(C(=O)OC)c1COC(=O)[C@@H](NS(=O)(=O)c1cccc(Cl)c1)C(C)C | . | . | . | /
SMILES | Giardia FBPA inh | Cruzain inh Det | Cruzain noTriton | Papain inh
Cc1cc(=O)oc2c(OS(C)(=O)=O)c(OS(C)(=O)=O)ccc12 | / | . | . | /
COc1cc2[nH]c(=O)n(CCCC(=O)N3CC=C(c4ccccc4)CC3)c(=O)c2cc1OC | . | . | ? | /
O=C(Cn1c2ccccc2c(=O)c2ccccc21)Nc1cccc(F)c1 | . | 0.794µM | . | .
CCc1ccc(NC(=O)C2CCCN(S(=O)(=O)c3cccc4cccnc34)C2)cc1 (stereo not drawn) | / | . | . | /
N#Cc1nc(Nc2cccc(F)c2)nc(NC2CCCC2)n1 | / | / | / | 0.316µM
Cc1ccc2[nH]c(=O)c(CN(Cc3ccccc3)Cc3nnnn3Cc3ccccc3)cc2c1 | / | / | / | .
COc1cc(/C=C\c2ccc(OC)cc2OC)cc(OC)c1 | . | . | . | /
Nc1nc(SCc2ccccc2Cl)nc2nc3c(cc12)CCCC3 | . | . | . | /
CN(CCNC(=O)c1cc2c(=O)n(C)c3ccccc3c2n1C)Cc1ccccc1 | . | 14.1µM | ? | .
CNC1=C(N(C(C)=O)c2ccc(Br)cc2)C(=O)c2ccccc2C1=O | ? | . | . | /
COc1ccc2sc(N(Cc3cccnc3)C(=O)C3COc4ccccc4O3)nc2c1 (stereo not drawn) | / | . | . | /
FC(F)(F)c1ccccc1Cl | / | . | . | /
Cc1ccccc1-n1c(C)cc(/C=C2/C(=N)N3C(c4ccccc4)=CSC3=NC2=O)c1C | . | . | 3.16µM | .
Cc1ccc(C)c(Nc2ncnc3c2cnn3-c2ccc(F)cc2)c1 | / | . | . | /
Cc1nc(Nc2ccc(Cl)cc2)cc(-c2ccccc2)n1 | / | . | . | /
O=C(Nc1cccnc1)c1ccc2nc(-c3ccccc3)c(-c3ccccc3)nc2c1 | . | / | / | /
CCOc1ccccc1NC(=O)c1nc2nc(C)cc(C(F)F)n2n1 | / | . | . | /
CCOC(=O)/C=c1\s/c(=C\c2sccc2C)c(=O)n1CC(=O)NCc1ccc(C)cc1 | . | / | / | /
N#Cc1nc(Nc2cc(F)cc(F)c2)nc(NC2CCCC2)n1 | / | / | / | 0.316µM
O=C(NC(=S)N1CCCCC1)c1cccnc1 | ? | . | . | /
N#Cc1nc(Nc2cc(Cl)cc(Cl)c2)nc(NC2CCCC2)n1 | / | / | / | 1.41µM
O=C(O)c1ccc(/C=N/NC(=O)c2cc(-c3cccs3)nc3ccccc23)cc1 | . | . | . | /
C[C@@H]1CC[C@H]2C(=O)O[C@H](CN=[N+]=[N-])CN2[C@@H]1c1ccc(Br)cc1 | .[12.9 µM] | / | / | /
Oc1cc(CN2COc3ccccc32)c(O)cc1CNC1CCCCC1 | / | . | . | /
Cc1cccc(NC(=O)CSc2nnc(NC(=O)c3ccc(S(=O)(=O)N4CCOCC4)cc3)s2)c1C | . | . | . | /
SMILES | Giardia FBPA inh | Cruzain inh Det | Cruzain noTriton | Papain inh
Oc1cccc2ccc(/C=C/c3ccccc3Br)nc12 | . | / | / | /
COC(=O)c1cccc(Nc2nn3c(=O)c4cc5c(cc4nc3s2)OCO5)c1 | / | . | . | /
COc1ccc2c(c1)OC(=O)CC2c1ccccc1C (stereo not drawn) | . | . | . | /
COC(=O)Cn1c(=NC(=O)c2ccc(Cl)s2)sc2cc(C)ccc21 | . | 22.4µM | 20µM | 14.1µM
CNC(=O)c1ccc2nc(-c3ccco3)c(-c3ccco3)nc2c1 | / | / | / | 31.6µM
Cc1ccc2cc(CN(Cc3ccco3)Cc3nnnn3Cc3ccco3)c(=O)[nH]c2c1 | / | / | / | .
COc1ccc(/C=C/c2nc(C#N)c(N3CCCCCC3)o2)cc1OC | / | . | ? | /
CCC(OC(=O)CNS(=O)(=O)c1ccccc1)C(=O)c1ccccc1 (stereo not drawn) | . | / | / | /
COc1ccc2c(c1)OC1(O)COc3cc(OC)c(OC)cc3C1=C2 (stereo not drawn) | . | . | . | /
CCOc1ccc(NS(=O)(=O)c2ccc3c(c2)NC(=O)CCS3)cc1 | / | . | . | /
CCCCN(CC)CCCNC(=O)c1cc2c(=O)[nH]c3ccccc3c2n1C | / | . | . | /
CCCC/C=C/C(NC(=O)c1ccco1)c1ccccc1 (stereo not drawn) | . | . | . | /
CO/N=C(\C)CCN1CCCCc2nc(C)c(C)cc21 | .[12.9 µM] | / | / | /
CC1=C(c2ccc(C(C)C)cc2)S(=O)(=O)NC1=NCCCN1CCN(c2ccccc2F)CC1 | / | . | . | /
Cc1cc(C(=O)Cn2nc(C(=O)O)c3ccccc3c2=O)c(C)n1-c1cccc(C(F)(F)F)c1 | . | / | / | /
O=C(N/N=C/c1ccccc1)c1n[nH]c2c1CCCC2 | . | / | / | /
Cc1ccc2[nH]c(=O)c(CN(Cc3ccco3)Cc3nnnn3Cc3ccccc3)cc2c1 | / | / | / | .
COC(=O)C1=C(O)/C(=C/c2cccc(OC)c2O)N=C1C | . | / | / | /
